# RORgamma inh – inhibitors of mouse ROR gamma transcriptional activity; Drosophila S2 Gal4-RORgamma UAS-luciferase reporter, 20 h; Potency, µM (doses to about 53.6 µM), for inactives: at the top dose activity change, negative = inhibition, hits mostly inhibitors; actives 5.4% (n = 310,000); AID 2551; P51450; further: potency means the concentration at half of the fitted maximal effect; nearly all actives have a fitted effect of over 60% in size
# Target sequence (P51450 whole entry, looked up, the tested form may be a part): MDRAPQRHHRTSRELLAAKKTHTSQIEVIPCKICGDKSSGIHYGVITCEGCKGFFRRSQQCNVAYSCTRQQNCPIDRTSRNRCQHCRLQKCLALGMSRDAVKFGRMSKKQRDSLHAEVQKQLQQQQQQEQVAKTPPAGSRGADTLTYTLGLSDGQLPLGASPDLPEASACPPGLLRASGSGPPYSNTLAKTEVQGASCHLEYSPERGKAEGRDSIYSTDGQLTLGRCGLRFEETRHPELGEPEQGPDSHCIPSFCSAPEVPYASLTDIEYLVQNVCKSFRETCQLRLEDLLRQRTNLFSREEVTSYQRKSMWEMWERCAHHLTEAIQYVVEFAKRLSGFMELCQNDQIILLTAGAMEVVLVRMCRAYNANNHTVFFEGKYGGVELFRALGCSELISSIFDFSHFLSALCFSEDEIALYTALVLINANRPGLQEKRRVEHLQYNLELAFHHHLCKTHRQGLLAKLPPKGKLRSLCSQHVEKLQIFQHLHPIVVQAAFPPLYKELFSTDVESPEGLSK
#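 Drosophila S2 cells stably expressing Gal4-DBD/mouse RORγ fusion under metallothionein promoter plus UAS-luciferase; compound 1 h, then 700 uM CuSO4 induction for 20 h at ambient temperature; inhibition read as reduced luminescence.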
# ELG1 DNA repair – inhibitors of ELG1-dependent DNA repair in HEK293T cells; HEK293T ELG1-luciferase reporter, luminescence, 16 h; DNA damage induced by 5-fluorouridine; Potency, µM (doses to about 46.1 µM), inactives show at the top dose activity change, negative = inhibition, hits mostly inhibitors; actives 2.3% (n = 330,000); AID 504467; further: potency means the concentration at half of the fitted maximal effect; nearly all actives have a fitted effect of over 55% in size
#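 In this reporter screen, reduction of luminescence relative to DMSO vehicle indicated activity. Compounds and 5-fluorouridine were added together to 2,000 cells per well, incubated for 16 hr at 37 °C, then developed with ONE-Glo.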
# TDP1 cell noCPT – qHTS for Inhibitors of human tyrosyl-DNA phosphodiesterase 1 (TDP1): qHTS in cells in absence of CPT. actives 15% (n = 420,000). AID 686978, 2013. Potency, µM (series often up to 46.2 µM), without a hit: at the highest dose activity change, negative = growth inhibition, hits mostly inhibitors. DT40 Tdp1-/- hTDP1 cells, no CPT, ATP luminescence, 48 h; further: potency means the concentration at half of the fitted maximal effect; nearly all actives have a fitted effect of over 55% in size
#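 A cellular qHTS used chicken DT40 cells lacking endogenous Tdp1 but carrying stably transfected human TDP1. Compounds were applied without camptothecin, and cell growth kinetics were judged by ATP-dependent luminescence after ≥48 hr.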
# TDP1 cell CPT – DT40-hTDP1 cell growth loss with CPT; chicken DT40 Tdp1-/-;hTDP1 cells + 20 nM CPT, ATP luminescence, 48 h; Potency, µM (top dose mostly 46.2 µM), for inactives: at the highest dose activity change, negative = growth inhibition, most hits filed as inhibitors; actives 12% (n = 420,000); AID 686979; further: potency means the concentration at half of the fitted maximal effect; nearly all actives have a fitted effect of over 55% in size
#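 Chicken DT40 Tdp1-/- cells complemented with human TDP1, 400 cells/well, exposed to compounds plus 20 nM camptothecin for at least 48 h at 37 C; viability read as ATP content by CellTiter-Glo luminescence.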
# Gal4-VP16 FLuc – Gal4-VP16 reporter inhibition counter-screen. Drosophila S2 Gal4-VP16 UAS-luciferase, luminescence, 20 h. Potency, µM (top dose mostly 53.6 µM), inactives show at the top dose activity, negative = inhibition, hits mostly inhibitors. actives 3.5% (n = 310,000). AID 2546;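 further: Gal4-VP16 expression switched on by copper sulfate through the metallothionein promoter; potency means the concentration at half of the fitted maximal effect; nearly all actives have a fitted effect of over 50% in size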
# IL1B secr inh – inhibitors of inflammasome signaling (IL-1 beta secretion). THP-1 LPS/ATP IL-1B secretion, AlphaLISA, 16 h; stronger effect = lower value. activity change, % at 57.5 µM. actives 4.7% (n = 360,000); in the data active means activity change below about -50%; inconclusive means mostly about -30% to -49%
#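 Secreted IL-1B measured by AlphaLISA bead assay after 16 h compound exposure of THP-1 cells; compounds (final up to 57.5 uM) added 1 h before LPS (250 ng/mL) and ATP (1.25 mM) stimulation; lower signal means less secretion.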
# * = called active by the depositor; ? = inconclusive; · = no result shown; [ ] = dose if it differs, or a comment. Shown are actives, neighbours in structure and some others; about 21% of the full set was active somewhere. Unless noted, the call rests on the fitted dose curve; in most records, active means well fitted curve in the direction sought with a large enough effect; inconclusive means small, poorly fitted or top-dose-only effect, or another doubt; inactive means no such curve, though single readings can be large; an effect the other way counts as inactive or inconclusive. On the % scale 0 is the no-effect control and ±100 the full control effect.
SMILES,RORgamma inh,ELG1 DNA repair,TDP1 cell noCPT,TDP1 cell CPT,Gal4-VP16 FLuc,IL1B secr inh
CC1(C(=O)NCc2cccs2)CCN1CCc1ccccc1 (centres undefined),·,·,?,?,·,10.2
CCCNC(=O)OC1CC2CC1[C@H]1CCCCN1C2=O (some centres undefined),·,·,-19.1%,-7.1%,·,-1.4
CCC(=O)N1c2ccccc2CC1C(=O)NCCc1cc(OC)c(OC)c(OC)c1 (centres undefined),·,·,-13.5%,-16.2%,·,·
CCC(C)(C)C(=O)Nc1cc([N+](=O)[O-])ccc1Cl,-10.7%,8.4%,-7.9%,2.1%,-1.7%,3.0
CCOC(=O)C1(Cc2cccc(OC)c2)CCCN(C(=O)c2cc(C)on2)C1 (centres undefined),1.7%,?,-33.9%,?,?,-15.9
CC(C)c1ccccc1NC(=O)COC(=O)c1c2c(nc3ccccc13)CCN(Cc1ccccc1)C2,22.6%,11.6µM*,10.3µM*,?,-24.5%,-16.9
O=C(NCc1nnc(SCc2ccc(C(F)(F)F)cc2)n1-c1ccccc1)C12CC3CC(CC(C3)C1)C2,14.1µM*,?,13µM*,?,?,-29.9
CCCc1ccccc1OCCNS(=O)(=O)c1cc2c(cc1C)OCC(=O)N2,15.8%,-1.7%,11.6µM*,14.6µM*,?,-98.6*
CSCCC(c1nc2ccccc2[nH]1)n1c(=O)c(-c2ccco2)nc2ccccc21 (centres undefined),·,·,23.1µM*,11.6µM*,·,?
COc1ccc(OC)c(/C=N/n2c(COc3ccccc3)n[nH]c2=S)c1,?,1.8%,11.6%,-0.6%,-15.8%,56.9
COc1ccccc1C(=O)CSc1nccn1C,-28.9%,?,16.4µM*,?,?,-18.8
S=C(NCC1CCCO1)Nc1ccc(Cl)cc1 (centres undefined),10µM*,?,-23.4%,-13.4%,?,6.6
COc1ccc(Cl)cc1C(=O)N1CCN(Cc2ccc3c(c2)OCO3)CC1,-4.0%,?,-27.4%,?,1.8%,-7.9
OC(c1ccc(-c2ccccc2)cc1)c1ncc(-c2ccccc2F)[nH]1 (centres undefined),·,·,?,?,·,9.1
Cc1ccc(C(=O)N2CCN(c3ccccc3)CC2)cc1C,32.9%,?,-16.6%,-10.3%,2.6%,-1.4
O=[N+]([O-])c1ccc(N2CCOCC2)cc1NCCCO,-2.3%,15.4%,?,-28.2%,3.4%,-6.1
Fc1ccc(-c2csc(Nc3ccccn3)n2)c(F)c1,·,?,?,?,·,0.0
O=C1C2ON(c3ccc(Br)cc3)C(c3cccnc3)C2C(=O)N1C1CCCCC1 (centres undefined),8.7%,5.0%,18.4µM*,?,-2.7%[0.365 µM],0.0
CCc1ccc(-c2nc(CN3CCC(C(=O)NCc4ccccc4OC)CC3)c(C)o2)cc1,?,-10.3%,?,18.4µM*,20µM*,?
O=C1/C(=C\c2ccccc2)CN(C(=O)CCN2CCCCC2)C/C1=C/c1ccccc1,·,·,1.46µM*,1.3µM*,·,-67.1*
COc1ccc(-c2oc3ccccc3c2C(=O)OCc2ccccc2OC)cc1,13.0%,0.1%,?,?,-2.1%,11.1
CCOC(=O)N1CCC(Nc2c(OCC)c(=O)c2=O)CC1,21.3%,15.8%,3.2%,22.8%,-2.9%,13.1
CCOC(=O)c1cc2c(=O)n3ccccc3nc2n(Cc2ccco2)c1=NC(=O)c1ccc(C(C)(C)C)cc1,·,·,-26.9%,-13.0%,·,·

# High-throughput results as filed in PubChem BioAssay.
